Screens deposited in PubChem BioAssay by National Center for Advancing Translational Sciences (NCATS).
SW480 rerep: inducers of DNA re-replication in SW480 colon cancer cells; SW480 DNA re-replication, Hoechst DNA content imaging, 48 h; Potency, µM (series often up to 46.1 µM), inactives show top-dose re-replication activation, usual class: activators; 340,000 tested, 1.8% active; note: potency is the fitted concentration of half-maximal effect; % of control where 0% means no effect; nearly all actives have a fitted effect of over 55% in size
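Per well, 250 cells were exposed to pinned compound for 48 hr. Nuclear DNA was visualised with Hoechst (40 min, 37 C) and total object intensity recorded by fluorescence scanning.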
MCF10A rereplic: inducers of DNA re-replication in MCF 10A breast cells; MCF 10A DNA re-replication, Hoechst nuclear intensity, 48 h; Potency, µM (doses to about 46.1 µM), for the others: at the top dose activity, positive = re-replication, most hits filed as activators; 350,000 tested, 2.9% active; AID 624296; note: potency is the fitted concentration of half-maximal effect; % of control where 0% means no effect; nearly all actives have a fitted effect of over 50% in size
KB-V1 cytotox: KB-V1 MDR subline cytotoxicity; KB-V1 MDR cells viability, CellTiter-Glo, 72 h; Potency, µM (doses to about 46.1 µM), actives largely listed as cytotoxic; 400,000 tested, 3.4% active; note: potency is the fitted concentration of half-maximal effect; % is set by controls: 0 for no effect and ±100 for the full control effect; nearly all actives have a fitted effect of over 60% in size
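Cells of the MDR subline KB-V1 are plated, dosed with compound at multiple concentrations, and incubated 72 h at 37 degrees C; CellTiter-Glo is then added and luminescence read after 10 min.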
ASM inhibitor: human S-ASM enzyme inhibition; P17405; placental ASM, HMU-PC fluorogenic substrate, 60 min; Potency, µM (highest dose often 57.5 µM), for the others: at the top dose activity change, negative = inhibition, hits mostly inhibitors; 340,000 tested, 0.006% active; note: potency is the fitted concentration of half-maximal effect
Target sequence (P17405 47-631 limits assumed): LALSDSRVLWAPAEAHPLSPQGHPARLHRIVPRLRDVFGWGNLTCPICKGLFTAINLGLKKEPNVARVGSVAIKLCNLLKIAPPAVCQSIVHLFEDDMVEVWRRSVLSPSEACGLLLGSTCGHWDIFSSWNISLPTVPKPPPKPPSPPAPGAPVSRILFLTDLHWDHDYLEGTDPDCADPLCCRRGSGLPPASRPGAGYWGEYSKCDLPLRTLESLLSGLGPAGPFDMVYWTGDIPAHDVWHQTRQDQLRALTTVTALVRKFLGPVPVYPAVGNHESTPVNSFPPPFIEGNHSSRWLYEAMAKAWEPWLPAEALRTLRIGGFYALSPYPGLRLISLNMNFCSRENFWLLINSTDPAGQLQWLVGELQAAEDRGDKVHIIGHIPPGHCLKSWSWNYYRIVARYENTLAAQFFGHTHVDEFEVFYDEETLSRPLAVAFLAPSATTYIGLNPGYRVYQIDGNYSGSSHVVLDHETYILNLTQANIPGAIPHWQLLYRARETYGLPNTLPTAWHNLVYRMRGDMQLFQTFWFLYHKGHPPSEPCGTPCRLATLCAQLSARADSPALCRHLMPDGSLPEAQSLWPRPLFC
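Steps: dispense placental human ASM, pin compound, wait 10 min at room temperature, add HMU-PC0 substrate at 9 uM final, incubate 60 min at 37 °C, add stop solution raising pH to 10, read fluorescence.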
Giardia kill: Giardia lamblia killing; 340,000 tested, 0.15% active; Giardia lamblia trophozoite viability; AID 540267; activity change, % at 7.66 µM, hits read low; in the data active = activity change below about -80%; inconclusive = between about -30% and that limit;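 note: parasites exposed to compound for two days anaerobically before the ATP read; % is set by controls: 0 for no effect and ±100 for the full control effect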
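ATP-content bioluminescence gauges trophozoite survival. Cells (100/well) receive compound and incubate anaerobically for 48 hrs at 37 deg C; detection reagent follows for 15-30 min at room temperature.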
KB-3-1 tox: kills parental KB-3-1 adenocarcinoma cells | KB-3-1 viability, CellTiter-Glo ATP luminescence, 72 h | Potency, µM (doses to about 46.1 µM), actives largely listed as cytotoxic | 400,000 tested, 1.4% active; note: potency is the fitted concentration of half-maximal effect; % is set by controls: 0 for no effect and ±100 for the full control effect; nearly all actives have a fitted effect of over 60% in size
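Parental KB-3-1 viability, qHTS format: 72 h compound exposure, 37 °C; CellTiter-Glo; media-only wells and DMSO plates as controls; concentration-effect fits on corrected data.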
Numbers without * were called inactive. Hits are enriched below; roughly 6.9% of the tested compounds scored in any of these assays. Unless noted, calls come from the whole dose curve; as a rule, active = well fitted curve in the direction sought with a large enough effect; inconclusive = small, poorly fitted or top-dose-only effect, or another doubt; inactive = no such curve, though single readings can be large; an effect the other way counts as inactive or inconclusive.

For COc1cccc(N2CCN(C(=O)c3ccc(CS(=O)c4ccc(C)cc4)o3)CC2)c1 (configuration not stated) the results were SW480 rerep inconclusive, MCF10A rereplic inconclusive, KB-V1 cytotox inconclusive, ASM inhibitor 12%, Giardia kill 15 and KB-3-1 tox 0.37µM*.
For Cc1ccc2nc(-c3ccccc3)c(Cc3ccsc3)n2c1 the results were KB-V1 cytotox 21µM* and KB-3-1 tox inconclusive.
`COc1ccc(NC(=O)CC2C(=O)N(c3ccc(OC)cc3)C(=O)N2CCc2cccs2)cc1` (configuration not stated) gave SW480 rerep 0%, MCF10A rereplic 8%, KB-V1 cytotox 15µM*, ASM inhibitor -3%, Giardia kill -5 and KB-3-1 tox inactive.
For O=C(NC1CCCCC1)c1ccc(CSc2nc3ccncc3n2Cc2ccccc2)cc1 the results were KB-V1 cytotox inactive and KB-3-1 tox inactive.
COc1ccc(CC(=O)N2CCC(CCC(=O)Nc3ccccc3)CC2)cc1 was read as SW480 rerep 21%, MCF10A rereplic 23µM*, ASM inhibitor -3% and Giardia kill -1.
For C=CCn1c(C)cc(C(=O)CSc2nc3ccccc3o2)c1C the results were SW480 rerep inconclusive, MCF10A rereplic 23µM*, KB-V1 cytotox 15µM*, ASM inhibitor -8%, Giardia kill -11 and KB-3-1 tox inconclusive.
Screening COc1ccc(S(=O)(=O)N2CCCCC2)cc1NC(=O)C1CCCC1 returned SW480 rerep -11%, MCF10A rereplic 3%, KB-V1 cytotox inactive, ASM inhibitor -3%, Giardia kill -2 and KB-3-1 tox inactive.
`COc1ccc(C(=O)NCCc2csc(-c3ccc(Cl)cc3)n2)c(OC)c1` gave KB-V1 cytotox inactive and KB-3-1 tox inactive.
`CC(C)(C)c1ccc(-c2nc(NCc3cccnc3)c3ccccc3n2)cc1` gave SW480 rerep 9%, MCF10A rereplic 13µM*, KB-V1 cytotox inconclusive, ASM inhibitor -3%, Giardia kill -16 and KB-3-1 tox inactive.
COc1cc(C(=O)Nc2ccccc2N2CCCCC2)cc(OC)c1OC was read as SW480 rerep 2%, MCF10A rereplic 20%, KB-V1 cytotox inactive, ASM inhibitor -2%, Giardia kill 2 and KB-3-1 tox inactive.
COc1ccc([N+](=O)[O-])cc1NC(=O)C(C)Sc1ccc(C)cc1 (configuration not stated) was read as SW480 rerep 6%, MCF10A rereplic 11%, KB-V1 cytotox inactive, ASM inhibitor -5%, Giardia kill 5 and KB-3-1 tox inconclusive.
Screening Cc1ccccc1Cn1cc(NC(=O)CSc2nc3c(c(C(F)(F)F)n2)CCc2ccccc2-3)cn1 returned SW480 rerep 17%, MCF10A rereplic 19%, KB-V1 cytotox inactive, ASM inhibitor -9%, Giardia kill -12 and KB-3-1 tox inactive.
Screening COCCCn1c(C(=O)N2CCOCC2)cc2c(=O)n3cccc(C)c3nc21 returned SW480 rerep -3%, MCF10A rereplic 15%, KB-V1 cytotox inconclusive, ASM inhibitor inactive, Giardia kill 9 and KB-3-1 tox inactive.
For O=C(NC(=S)Nc1ccc(Cl)cn1)C(c1ccccc1)c1ccccc1 the results were SW480 rerep inconclusive, MCF10A rereplic 15µM*, KB-V1 cytotox inconclusive, ASM inhibitor -17%, Giardia kill -11 and KB-3-1 tox 18µM*.
`Cc1ccc(S(=O)(=O)N2CCC(C(=O)Nc3ccccc3N3CCCC3)CC2)cc1` gave SW480 rerep 7%, MCF10A rereplic -2%, KB-V1 cytotox 5.8µM*, Giardia kill 14 and KB-3-1 tox inactive.
`CC(=O)OCC(=O)[C@@]1(O)CCC2C3CCC4=CC(=O)CC[C@]4(C)C3=CC[C@@]21C` (some centres not stated) gave SW480 rerep -4% and MCF10A rereplic -3%.
`O=C1C=CC2(O[C@H](c3ccccc3)[C@@H](c3ccccc3)O2)[C@H](Sc2ccccc2O)C1` gave SW480 rerep inconclusive, MCF10A rereplic inconclusive, KB-V1 cytotox inconclusive, ASM inhibitor -15%, Giardia kill 9 and KB-3-1 tox 3.3µM*.
For Cn1c(-c2ccc(F)cc2)cc2onc(-c3c(F)cccc3Cl)c2c1=O the results were SW480 rerep -2%, MCF10A rereplic 2.3µM*, KB-V1 cytotox inactive, ASM inhibitor 14%, Giardia kill -16 and KB-3-1 tox inactive.
Screening COc1c(C)c2c(c(O)c1CC=C(C)CCC(=O)OCCN1CCOCC1)C(=O)OC2 returned SW480 rerep -3% and MCF10A rereplic 4%.
Screening CCOC(=O)c1sc(NC(=O)CC)nc1C returned SW480 rerep -4%, MCF10A rereplic inconclusive, KB-V1 cytotox inactive, ASM inhibitor 4%, Giardia kill -12 and KB-3-1 tox inactive.
Screening CCOCCCNC(=O)c1c(N)n(-c2ccc3c(c2)OCO3)c2nc3ccccc3nc12 returned SW480 rerep 9.2µM*, MCF10A rereplic 23µM*, KB-V1 cytotox inactive, ASM inhibitor inactive, Giardia kill 2 and KB-3-1 tox inactive.
`CC(C)(C)CC(C)(C)c1ccc(OCC(=O)Nc2ccc(S(=O)(=O)Nc3ncccn3)cc2)cc1` gave KB-V1 cytotox inactive and KB-3-1 tox inactive.
CCOc1ccc(NC(=S)NC23CN4CN(CN(C4)C2)C3)cc1 was read as SW480 rerep -2%, MCF10A rereplic 8%, KB-V1 cytotox inactive, ASM inhibitor -1%, Giardia kill 0 and KB-3-1 tox inactive.
Screening Cc1c(/C=N/NC(=O)c2ccccc2O)c2ccccn2c1C(=O)c1ccc(F)cc1 returned SW480 rerep 20%, MCF10A rereplic 6.5µM*, KB-V1 cytotox inconclusive, ASM inhibitor -16%, Giardia kill inconclusive and KB-3-1 tox inconclusive.
`O=C(CN1C(=O)NC2(CCCCC2)C1=O)Oc1ccc2ccc(=O)oc2c1` gave SW480 rerep 10µM*, MCF10A rereplic inconclusive, KB-V1 cytotox inactive, ASM inhibitor inactive, Giardia kill 14 and KB-3-1 tox inactive.
For COc1ccc(NC(=O)c2sc3nc4c(cc3c2N)CN(Cc2ccccc2)CC4)c(OC)c1 the results were Giardia kill 5.
For Cc1cccc(C)c1NC(=O)COC(=O)C1Cc2ccccc2CN1C(=O)c1ccccc1 (configuration not stated) the results were SW480 rerep 0%, MCF10A rereplic 0%, KB-V1 cytotox 8.2µM*, ASM inhibitor -1%, Giardia kill 14 and KB-3-1 tox inactive.
For COC(=O)c1c[nH]c(=S)n1Cc1ccccc1 the results were SW480 rerep 1%, MCF10A rereplic 6%, KB-V1 cytotox inactive, ASM inhibitor 1%, Giardia kill 8 and KB-3-1 tox inactive.
